PubChem BioAssay (NCATS)
Results filed as inconclusive are left out. The source made the active and inactive calls. Unless noted, calls follow the shape of the dose curve; as a rule, active = well fitted curve in either direction with a large enough effect (not every such curve was filed as active); inconclusive = small, poorly fitted or top-dose-only effect, or another doubt; inactive = flat fitted curve, though single readings scatter.

Assays:
[1] = target: Lysosomal acid glucosylceramidase (Homo sapiens) (UniProt P04062); experiment: Glucocerebrosidase-p2 (AID 348; in the data active = potency below about 10 µM; also: potency is read from the fitted curve at half-maximal effect); conditions: purified GBA, blue fluorogenic substrate, 40 min
Sequence of Lysosomal acid glucosylceramidase (Homo sapiens) (P04062 whole entry, looked up): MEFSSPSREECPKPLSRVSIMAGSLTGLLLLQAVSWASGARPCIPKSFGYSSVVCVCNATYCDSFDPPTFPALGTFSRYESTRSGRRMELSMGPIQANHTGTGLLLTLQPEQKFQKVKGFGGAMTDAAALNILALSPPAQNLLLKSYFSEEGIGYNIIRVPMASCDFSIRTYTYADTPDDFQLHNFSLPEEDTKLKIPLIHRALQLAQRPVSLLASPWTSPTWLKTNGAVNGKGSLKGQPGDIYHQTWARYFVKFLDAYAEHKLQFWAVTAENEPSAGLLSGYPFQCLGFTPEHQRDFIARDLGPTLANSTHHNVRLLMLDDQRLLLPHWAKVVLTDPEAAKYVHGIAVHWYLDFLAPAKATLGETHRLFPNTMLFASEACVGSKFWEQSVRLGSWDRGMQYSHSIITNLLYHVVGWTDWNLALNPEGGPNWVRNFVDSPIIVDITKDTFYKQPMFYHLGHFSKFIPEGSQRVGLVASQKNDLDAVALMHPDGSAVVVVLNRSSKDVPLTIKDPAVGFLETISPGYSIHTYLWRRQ
Procedure, shortened: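 Normal human glucocerebrosidase (0.2 nM) with blue fluorogenic substrate (80 uM final) in citrate/phosphate pH 5.9 with 10mM sodium taurocholate, 0.01% tween-20; 40 min RT, NaOH/glycine stop; fluorescence Ex 365/Em 440; AC50 from a titration from 0.6 nM upwards.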

[2] = AP1 Signaling Pathway (AID 357); conditions: ME-180 AP-1-bla reporter, EGF-induced, beta-lactamase ratio, 5 h; at 7.69 µM (top of the series) unless noted;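 also: ME-180 reporter cells stimulated with EGF at its EC50 level; % is scaled to controls: 0 for no effect and ±100 for the full control effect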
Procedure, shortened: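 In this screen, ME-180 cells in Opti-MEM with 0.5% dialyzed FBS received EC50 EGF and compound titrations for 5 h. AP-1 reporter beta-lactamase was detected via CCF4 ratio, giving AC50 for positive and negative modulators.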

[3] = target: Cytochrome P450 1A2 (Homo sapiens) (UniProt P05177); experiment: p450-cyp1a2 (AID 410; calls by dose curve; also: potency is read from the fitted curve at half-maximal effect); conditions: recombinant CYP1A2, luciferin-ME demethylation, luminescence; series mostly up to 57 µM
Sequence of Cytochrome P450 1A2 (Homo sapiens) (P05177 whole entry, looked up): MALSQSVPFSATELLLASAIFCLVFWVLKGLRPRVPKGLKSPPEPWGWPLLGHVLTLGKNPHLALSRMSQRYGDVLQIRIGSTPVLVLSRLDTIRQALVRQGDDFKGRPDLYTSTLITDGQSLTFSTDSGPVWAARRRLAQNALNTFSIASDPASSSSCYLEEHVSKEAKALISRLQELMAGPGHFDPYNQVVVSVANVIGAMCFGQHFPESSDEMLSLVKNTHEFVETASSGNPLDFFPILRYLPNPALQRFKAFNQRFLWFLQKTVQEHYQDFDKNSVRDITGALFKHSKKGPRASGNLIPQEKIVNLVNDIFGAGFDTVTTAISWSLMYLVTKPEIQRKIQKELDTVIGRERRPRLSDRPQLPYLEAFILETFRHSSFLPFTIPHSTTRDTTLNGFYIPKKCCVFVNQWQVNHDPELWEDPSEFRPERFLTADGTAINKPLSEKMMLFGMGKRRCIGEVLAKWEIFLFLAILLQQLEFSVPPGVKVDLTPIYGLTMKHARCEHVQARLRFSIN
Procedure, shortened: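 Luminescent demethylation readout: Luciferin-ME (100uM, equal to Km) turned over by 20nM CYP1A2 for 60 min at room temperature after NADPH regeneration addition, following 10 min compound preincubation. Normalization used 57 uM furafylline as full inhibition.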

[4] = NFAT Signaling Pathway (AID 444); conditions: Jurkat NFAT-bla M1, carbachol, beta-lactamase ratio, 5 h; at 7.69 µM (top of the series) unless noted;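 also: carbachol stimulus at about its EC50 of 1 µM final; % is scaled to controls: 0 for no effect and ±100 for the full control effect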
Procedure, shortened: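 Jurkat cells with NFAT-driven β-lactamase reporter and co-expressed M1 receptor, stimulated with carbachol (final 1 uM, ~EC50), compound titration, 5 h at 37 °C. CCF4 loaded 1 h at RT; 460/530 nm ratio gave %activity and AC50.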

[5] = Stat Signaling Pathway (AID 446); conditions: ME-180 SIE beta-lactamase reporter, IL-6 stimulated, 5 h; at 7.69 µM (top of the series) unless noted;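 also: ME-180 cervical cancer cells given 40 pM IL-6 alongside compound; SIE-controlled beta-lactamase reporter measured as 460/530 nm FRET emission ratio; % is scaled to controls: 0 for no effect and ±100 for the full control effect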
Procedure, shortened: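 Normalization used AC90 stimulation (300 pM IL-6) and AC90 inhibition (125 nM pan-JAK inhibitor at 40 pM IL-6). The underlying signal is SIE-driven beta-lactamase in ME-180 cells after 5 h IL-6 exposure with compound.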

[6] = target: Glucocorticoid receptor (Homo sapiens) (UniProt P04150); experiment: GR-GFP Redistribution (AID 450;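 active = compounds whose dose series gives a full or clear partial fitted curve of increased nuclear translocation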; also: potency is read from the fitted curve at half-maximal effect); conditions: U2OS GR-GFP nuclear translocation, laser cytometry, 2 h
Sequence of Glucocorticoid receptor (Homo sapiens) (P04150 whole entry, looked up, the tested form may be a part): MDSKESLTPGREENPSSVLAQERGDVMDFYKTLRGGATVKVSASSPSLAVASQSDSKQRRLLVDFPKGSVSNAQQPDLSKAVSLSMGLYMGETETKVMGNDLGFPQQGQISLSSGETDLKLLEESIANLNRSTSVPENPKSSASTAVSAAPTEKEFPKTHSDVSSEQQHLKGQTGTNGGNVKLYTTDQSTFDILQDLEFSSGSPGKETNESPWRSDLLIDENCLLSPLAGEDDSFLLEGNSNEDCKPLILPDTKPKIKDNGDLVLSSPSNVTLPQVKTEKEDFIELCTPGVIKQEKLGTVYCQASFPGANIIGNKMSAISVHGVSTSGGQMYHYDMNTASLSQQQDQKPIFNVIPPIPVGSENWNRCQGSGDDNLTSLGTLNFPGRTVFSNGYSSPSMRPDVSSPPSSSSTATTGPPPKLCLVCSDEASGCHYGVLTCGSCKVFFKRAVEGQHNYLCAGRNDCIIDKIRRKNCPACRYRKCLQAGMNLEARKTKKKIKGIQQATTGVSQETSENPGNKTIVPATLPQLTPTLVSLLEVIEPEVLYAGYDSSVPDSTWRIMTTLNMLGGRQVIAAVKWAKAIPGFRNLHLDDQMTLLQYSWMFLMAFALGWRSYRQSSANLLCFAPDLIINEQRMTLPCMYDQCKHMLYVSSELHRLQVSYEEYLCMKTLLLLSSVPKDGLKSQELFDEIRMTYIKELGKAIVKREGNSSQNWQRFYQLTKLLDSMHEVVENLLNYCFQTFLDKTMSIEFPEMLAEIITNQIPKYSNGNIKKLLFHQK

[7] = target: Glucocorticoid receptor (Homo sapiens) (UniProt P04150); experiment: GR-EFC Redistribution (AID 451; calls by dose curve; also: potency is read from the fitted curve at half-maximal effect); conditions: CHO-K1 GR-EFC translocation, beta-gal luminescence, 2 h
Procedure, shortened: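 CHO-K1 cells expressing nuclear EA and GR-ED fragments of b-gal; compounds titrated up to 46 uM final, 2 h at 37 C. GR nuclear translocation read as complemented b-gal luminescence after 1 h RT detection.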

[8] = target: Mitogen-activated protein kinase 10 (Mus musculus) (UniProt Q61831); experiment: JNK3 AlphaScreen Assay (AID 530); conditions: JNK3 lysate, c-Jun phosphorylation; series mostly up to 57.1 µM;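 also: kinase came from lysate of stimulated human HepG2 cells; signal reports phosphorylation of biotinylated GST-cJun 1-79 at Ser73 with 10 µM ATP; % is scaled to controls: 0 for no effect and ±100 for the full control effect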
Procedure, shortened: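 Activity was read by AlphaScreen after JNK3-containing HepG2 lysate (cytokine pre-activated) phosphorylated biotinylated GST-cJun with 10 uM ATP at room temperature. Phospho-Ser73 cJun antibody with Protein-A acceptor beads provided detection.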

[9] = target: 3',5'-cyclic-AMP phosphodiesterase 4B (Homo sapiens) (UniProt Q07343); experiment: qHTS Assay for Inhibitors of PDE-IV (AID 607; active = well fitted activation curve with a large enough effect in the main read-out, with a control signal flat, not every such curve was filed as active; also: % of control where 0% means no effect); conditions: HEK293 ACTOne CNG channel cells, membrane potential fluorescence; series mostly up to 22.9 µM
Sequence of 3',5'-cyclic-AMP phosphodiesterase 4B (Homo sapiens) (Q07343 whole entry, looked up): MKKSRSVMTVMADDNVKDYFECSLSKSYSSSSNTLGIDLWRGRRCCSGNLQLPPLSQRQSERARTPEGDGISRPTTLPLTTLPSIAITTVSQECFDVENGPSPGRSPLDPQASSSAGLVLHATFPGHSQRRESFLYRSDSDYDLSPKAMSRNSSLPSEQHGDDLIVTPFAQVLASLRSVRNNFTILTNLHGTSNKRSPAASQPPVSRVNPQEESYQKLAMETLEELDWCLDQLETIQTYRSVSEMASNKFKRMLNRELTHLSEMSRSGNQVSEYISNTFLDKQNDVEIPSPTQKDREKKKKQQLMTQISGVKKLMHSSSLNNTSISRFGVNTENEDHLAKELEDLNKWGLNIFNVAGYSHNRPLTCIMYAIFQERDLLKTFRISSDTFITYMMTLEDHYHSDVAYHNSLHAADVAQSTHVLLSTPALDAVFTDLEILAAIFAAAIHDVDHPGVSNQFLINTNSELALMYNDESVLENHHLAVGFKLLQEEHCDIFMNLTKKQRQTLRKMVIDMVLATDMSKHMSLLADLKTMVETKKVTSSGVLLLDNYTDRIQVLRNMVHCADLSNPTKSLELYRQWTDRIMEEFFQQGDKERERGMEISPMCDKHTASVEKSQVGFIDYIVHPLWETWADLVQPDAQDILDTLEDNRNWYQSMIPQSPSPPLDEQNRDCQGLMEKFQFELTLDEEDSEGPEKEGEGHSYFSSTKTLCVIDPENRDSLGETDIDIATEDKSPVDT
Procedure, shortened: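 HEK293 ACTOne cells with CNG channel (1000/well), endogenous PDE4; membrane potential dye, compounds up to 22.9 uM final. Fluorescence Ex 535/Em 590; RO 20-1724 (100 uM final) as reference.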

[10] = target: Cytochrome P450 3A4 (Homo sapiens) (UniProt P08684); experiment: qHTS Assay for Activators of Cytochrome P450 3A4 (AID 885; active = well fitted curve in the direction sought with a large enough effect; an effect the other way counts as inactive or inconclusive; also: nearly all actives have a fitted effect of over 65% in size); conditions: recombinant CYP3A4, Luciferin-PPXE luminescence, 60 min; series mostly up to 57.1 µM
Sequence of Cytochrome P450 3A4 (Homo sapiens) (P08684 whole entry, looked up): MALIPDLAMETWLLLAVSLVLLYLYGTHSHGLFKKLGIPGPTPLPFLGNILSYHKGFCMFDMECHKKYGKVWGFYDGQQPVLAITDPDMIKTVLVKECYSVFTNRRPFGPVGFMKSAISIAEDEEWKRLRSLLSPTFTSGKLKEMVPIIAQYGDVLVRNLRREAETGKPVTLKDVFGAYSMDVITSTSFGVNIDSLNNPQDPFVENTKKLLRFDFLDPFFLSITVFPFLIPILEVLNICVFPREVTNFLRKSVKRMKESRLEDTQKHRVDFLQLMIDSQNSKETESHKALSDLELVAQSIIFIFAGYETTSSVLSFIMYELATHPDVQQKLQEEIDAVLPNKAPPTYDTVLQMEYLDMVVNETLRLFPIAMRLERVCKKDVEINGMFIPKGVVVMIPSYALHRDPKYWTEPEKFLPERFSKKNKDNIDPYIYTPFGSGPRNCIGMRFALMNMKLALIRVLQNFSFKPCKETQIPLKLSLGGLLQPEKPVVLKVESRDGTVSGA
Procedure, shortened: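 Human CYP3A4 dealkylates Luciferin-PPXE to luciferin, which luciferase detection converts to light. Substrate was at its KM (25uM), buffer 200mM KPO4, reaction 60 min at RT.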

[11] = qHTS Assay for Lipid Storage Modulators (AID 1519; calls by dose curve); conditions: Drosophila S3 cells, BODIPY lipid droplet/cell ratio, laser cytometry, cells loaded with oleic acid; for activity change, negative = inhibition: at 57.5 µM (top of the series)
Procedure, shortened: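 Cells seeded at 5,000 per well were treated with compounds over a concentration series and loaded with oleic acid (400 uM, as added). Lipid droplet fluorescence (488 nm excitation, 500-530 nm channel) was read by laser-scanning cytometry and normalized to 20 uM Triacsin C.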

[12] = Primary qHTS for small molecule stabilizers of the endoplasmic reticulum resident proteome: Secreted ER Calcium Modulated Protein (SERCaMP) assay (AID 1508630; active = well fitted curve in the direction sought with a large enough effect; an effect the other way counts as inactive or inconclusive; also: % is scaled to controls: 0 for no effect and ±100 for the full control effect); conditions: SH-SY5Y GLuc-SERCaMP (Gaussia luciferase released on ER calcium loss) secretion, thapsigargin, luminescence; series mostly up to 38.4 µM
Procedure, shortened: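 The SH-SY5Y reporter protocol was run at 3 concentrations up to 38.3 uM (primary) or 11 concentrations (follow-up): 16 h compound, 100 nM thapsigargin for 4 h, then extracellular luciferase luminescence.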

[13] = target: Cytochrome P450 3A4 (Homo sapiens) (UniProt P08684); experiment: qHTS Assay for Inhibitors and Substrates of Cytochrome P450 3A4 (AID 884; active = well fitted curve in the direction sought with a large enough effect; an effect the other way counts as inactive or inconclusive; also: nearly all actives have a fitted effect of over 50% in size; also: potency is read from the fitted curve at half-maximal effect); conditions: recombinant CYP3A4, Luciferin-PPXE luminescence; series mostly up to 57.1 µM
Procedure, shortened: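 Luminescent readout of luciferin produced by CYP3A4 (20 nM) dealkylation of Luciferin-PPXE, 25 uM (its KM). NADPH-driven reaction ran 60 min at RT after 10 min compound preincubation; data scaled to 57 uM ketoconazole as 100% inhibition.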

[14] = Confirmation and Secondary Assay for Modulators of Hemoglobin Beta Chain Splicing at IVS2 654 locus (AID 910; active = well fitted curve in the direction sought with a large enough effect; an effect the other way counts as inactive or inconclusive;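 also: HeLa cells stably carrying EGFP split by mutant beta-globin IVS2-654 intron; % of control where 0% means no effect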); conditions: HeLa EGFP-654 splicing reporter, GFP fluorescence, 48 h; series mostly up to 38.3 µM
Procedure, shortened: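 HeLa cells stably expressing EGFP interrupted by β-globin IVS2-654 intron, seeded overnight in Opti-MEM/2% FCS, then treated 2 days at 37 °C. Restored splicing read as total peak GFP intensity per well by laser scanning cytometry (488 nm excitation, 500–520 nm emission); 500 nM antisense PNA as control.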

[15] = Confirmation and Secondary Assay for Modulators of Hemoglobin Beta Chain Splicing at IVS2 705 locus (AID 930; active = well fitted curve in the direction sought with a large enough effect; an effect the other way counts as inactive or inconclusive;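 also: HeLa cells stably expressing the EGFP-705 splicing reporter; GFP fluorescence per well restored by corrected splicing of the IVS2-705 intron in EGFP; % of control where 0% means no effect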); conditions: HeLa EGFP-705 splicing reporter, GFP fluorescence, 48 h; series mostly up to 38.3 µM
Procedure, shortened: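 HeLa EGFP-705 reporter; 500 cells/well, o/n 37C 5% CO2; cpd 2 d; 488 ex/500-520 em laser scan; total peak GFP intensity/well. Ref: 500 nM […] antisense PNA.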

[16] = target: Ubiquitin carboxyl-terminal hydrolase 1 (Homo sapiens) (UniProt O94782); experiment: Inhibitors of USP1/UAF1: Pilot qHTS (AID 504865; active = well fitted curve in the direction sought with a large enough effect; an effect the other way counts as inactive or inconclusive;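 also: rhodamine fluorescence freed from ubiquitin-rhodamine substrate followed over time; top concentration of the series differs between compounds; % is scaled to controls: 0 for no effect and ±100 for the full control effect; nearly all actives have a fitted effect of over 35% in size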); conditions: purified USP1/UAF1, Ub-rhodamine cleavage fluorescence; series mostly up to 54.9 µM
Sequence of Ubiquitin carboxyl-terminal hydrolase 1 (Homo sapiens) (O94782 whole entry, looked up): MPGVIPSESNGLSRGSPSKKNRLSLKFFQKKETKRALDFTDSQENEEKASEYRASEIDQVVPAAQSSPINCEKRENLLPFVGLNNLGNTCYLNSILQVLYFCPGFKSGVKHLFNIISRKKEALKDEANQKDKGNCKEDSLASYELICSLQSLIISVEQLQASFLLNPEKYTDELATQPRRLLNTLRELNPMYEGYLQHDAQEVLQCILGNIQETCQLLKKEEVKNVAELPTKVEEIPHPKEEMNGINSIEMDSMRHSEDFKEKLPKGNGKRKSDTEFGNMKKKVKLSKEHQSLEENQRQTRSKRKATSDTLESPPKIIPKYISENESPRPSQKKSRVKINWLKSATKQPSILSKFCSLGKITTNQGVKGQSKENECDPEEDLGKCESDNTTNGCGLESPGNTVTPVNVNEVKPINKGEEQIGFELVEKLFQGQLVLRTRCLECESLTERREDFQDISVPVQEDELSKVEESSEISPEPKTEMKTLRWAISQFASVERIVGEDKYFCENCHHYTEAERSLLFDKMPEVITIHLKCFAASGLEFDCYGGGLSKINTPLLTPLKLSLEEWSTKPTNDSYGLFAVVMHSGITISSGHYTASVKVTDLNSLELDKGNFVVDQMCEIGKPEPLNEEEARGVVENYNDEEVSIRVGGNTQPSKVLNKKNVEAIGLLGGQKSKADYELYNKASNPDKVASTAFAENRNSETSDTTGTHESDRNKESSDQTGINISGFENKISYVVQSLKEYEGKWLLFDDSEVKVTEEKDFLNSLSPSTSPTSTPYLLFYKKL
Procedure, shortened: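 Enzyme-free wells gave the negative control, while test wells held 1nM USP1/UAF1 preincubated with compound for 15 min at room temperature. Ub-Rho at 150nM final started the reaction, and fluorescence at 480/540 nm was recorded kinetically.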

[17] = qHTS Assay for Identification of Small Molecule Agonists for Hypoxia Response Element Signaling Pathway (AID 914; active = well fitted activation curve with a large enough effect in the signal ratio, with a control signal flat, not every such curve was filed as active; the % refers to the signal ratio; also: potency is read from the fitted curve at half-maximal effect); conditions: ME-180 (cervical carcinoma) HRE-bla reporter, beta-lactamase ratio, CoCl2, 17 h; activation: stronger effect = higher value
Procedure, shortened: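 Read-out: CCF4 FRET ratio of 460nm to 530nm emission (excitation 405nm) after 2.5 hours at room temperature, taken from HRE-bla ME-180 cells that had been exposed to compound and EC50 CoCl2 for 17 hours.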

[18] = target: Cytochrome P450 2D6 (Homo sapiens) (UniProt P10635); experiment: qHTS Assay for Inhibitors and Substrates of Cytochrome P450 2D6 (AID 891; active = well fitted curve in the direction sought with a large enough effect; an effect the other way counts as inactive or inconclusive; also: potency is read from the fitted curve at half-maximal effect; nearly all actives have a fitted effect of over 60% in size); conditions: recombinant CYP2D6, luciferin-ME EGE luminescence; series mostly up to 57.1 µM
Sequence of Cytochrome P450 2D6 (Homo sapiens) (P10635 whole entry, looked up): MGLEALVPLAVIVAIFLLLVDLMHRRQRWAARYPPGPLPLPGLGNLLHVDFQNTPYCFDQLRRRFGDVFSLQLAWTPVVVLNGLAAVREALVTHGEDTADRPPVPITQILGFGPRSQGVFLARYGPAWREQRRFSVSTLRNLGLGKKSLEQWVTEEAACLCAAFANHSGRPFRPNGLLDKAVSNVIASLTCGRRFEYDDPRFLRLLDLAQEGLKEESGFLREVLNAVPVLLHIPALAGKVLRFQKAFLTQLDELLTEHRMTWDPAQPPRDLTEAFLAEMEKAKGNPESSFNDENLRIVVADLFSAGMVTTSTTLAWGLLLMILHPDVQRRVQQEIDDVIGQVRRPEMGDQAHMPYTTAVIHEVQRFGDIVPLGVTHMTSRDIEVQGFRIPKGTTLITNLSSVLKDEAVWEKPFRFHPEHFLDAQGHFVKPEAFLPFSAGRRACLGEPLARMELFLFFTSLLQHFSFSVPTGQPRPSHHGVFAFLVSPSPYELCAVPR
Procedure, shortened: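 Luminescent read-out of luciferin formed by 5 nM human CYP2D6 demethylating 30 uM Luciferin-ME EGE (Km level) over 60 min at room temperature after NADPH regeneration addition. Data normalized to full inhibition by 1.43 uM quinidine.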

[19] = target: Cytochrome P450 2C19 (Homo sapiens) (UniProt P33261); experiment: qHTS Assay for Inhibitors and Substrates of Cytochrome P450 2C19 (AID 899; active = well fitted curve in the direction sought with a large enough effect; an effect the other way counts as inactive or inconclusive; also: potency is read from the fitted curve at half-maximal effect; nearly all actives have a fitted effect of over 60% in size); conditions: recombinant CYP2C19, luciferin-H EGE luminescence; series mostly up to 57.1 µM
Sequence of Cytochrome P450 2C19 (Homo sapiens) (P33261 whole entry, looked up): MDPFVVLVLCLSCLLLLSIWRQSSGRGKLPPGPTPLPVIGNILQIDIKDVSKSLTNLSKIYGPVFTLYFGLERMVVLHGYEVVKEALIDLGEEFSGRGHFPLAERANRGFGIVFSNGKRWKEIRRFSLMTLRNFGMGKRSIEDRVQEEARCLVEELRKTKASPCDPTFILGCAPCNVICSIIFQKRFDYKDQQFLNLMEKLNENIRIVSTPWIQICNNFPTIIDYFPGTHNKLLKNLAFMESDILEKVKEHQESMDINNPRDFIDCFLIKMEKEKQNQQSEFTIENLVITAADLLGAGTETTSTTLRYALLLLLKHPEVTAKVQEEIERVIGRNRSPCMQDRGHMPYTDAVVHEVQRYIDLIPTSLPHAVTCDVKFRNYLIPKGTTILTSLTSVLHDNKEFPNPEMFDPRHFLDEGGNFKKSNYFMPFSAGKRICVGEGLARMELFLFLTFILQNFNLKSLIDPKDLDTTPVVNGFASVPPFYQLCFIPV
Procedure, shortened: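 5 nM human CYP2C19 with 10uM Luciferin-H EGE (at KM) in 50mM KPO4, compound preincubated 10 min at 37C, then NADPH regeneration for 60 min at 37C. Luciferin read by luminescence after detection reagent; normalized to 57uM ketoconazole as full inhibition.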

[20] = measured here: cell count channel max response
[21] = measured here: lipid channel max response

COc1ccc(-n2c(=O)c(C)nc3cnc(Oc4ccccc4)nc32)cc1
20.5%: max response [11, 21]
inactive: Potency [1] > 11.4 µM | activity change, negative = inhibition [2] -0.42% | activity change, negative = inhibition [4] 4.01% | activity, negative = inhibition [5] -17.4% | Potency [6] > 9.22 µM | Potency [7] > 46 µM | outcome [8] | Potency [9] | Potency [10] | activity change, negative = inhibition [11] 1.98% | Potency [12]
active: Potency [3] 7.94 µM
16.7%: max response [11, 20]

COCCn1c(=O)c(C)nc2cnc(N3CCNCC3)nc21
4.65%: max response [11, 20]
inactive: Potency [1] > 11.4 µM | activity change, negative = inhibition [2] -21.3% | activity change, negative = inhibition [4] -18.9% | activity, negative = inhibition [5] -2.95% | Potency [6] > 9.22 µM | Potency [7] > 46 µM | outcome [8] | Potency [9] | activity change, negative = inhibition [11] 1.17% | Potency [12]
6.84%: max response [11, 21]
active: Potency [3] 10 µM

Cn1c(=O)c(-c2cc(F)cc(F)c2)nc2cnc(Oc3ccccc3)nc21
21.4%: max response [11, 20]
active: Potency [3] 2 µM
16.5%: max response [11, 21]
inactive: Potency [1] > 11.4 µM | activity change, negative = inhibition [2] -7.91% | activity change, negative = inhibition [4] 3.31% | activity, negative = inhibition [5] 0.814% | Potency [6] > 9.22 µM | Potency [7] > 46 µM | outcome [8] | Potency [9] | Potency [13] | activity change, negative = inhibition [11] -4.93% | Potency [12]

Cc1noc(C)c1-c1cc(NCc2ccccc2)ncn1
18%: max response [11, 21]
active: Potency [3] 5.01 µM
inactive: Potency [1] > 11.4 µM | activity change, negative = inhibition [2] -3.94% | activity change, negative = inhibition [4] -10.6% | activity, negative = inhibition [5] -12.8% | Potency [6] > 46 µM | outcome [8] | Potency [9] | outcome [14] | outcome [15] | activity change, negative = inhibition [11] 9.87% | Potency [16] | Potency [12]
11.1%: max response [11, 20]

COc1ncc2nc(-c3cccs3)c(=O)n(-c3ccccc3)c2n1
inactive: Potency [1] > 11.4 µM | activity change, negative = inhibition [2] -4.36% | activity change, negative = inhibition [4] -4.96% | activity, negative = inhibition [5] 17.5% | Potency [6] > 9.22 µM | Potency [7] > 46 µM | outcome [8] | Potency [9] | activity change, negative = inhibition [11] -3.04% | Potency [12]
-0.0529%: max response [11, 20]
-2.75%: max response [11, 21]
active: Potency [3] 2 µM | Potency [17] 3.16 µM

Cc1cccc(CNc2ccnc(-c3cccnc3)n2)c1
inactive: Potency [1] > 11.4 µM | activity change, negative = inhibition [2] -18.1% | activity change, negative = inhibition [4] 10.6% | activity, negative = inhibition [5] 1.1% | Potency [6] > 46 µM | Potency [7] > 46 µM | outcome [8] | Potency [9] | Potency [10] | outcome [14] | outcome [15] | activity change, negative = inhibition [11] 8.22% | Potency [12]
active: Potency [3] 0.126 µM | Potency [13] 0.501 µM | Potency [18] 0.631 µM | Potency [19] 2.51 µM
-5.64%: max response [11, 21]
-7.71%: max response [11, 20]
